{"source": "PubChem BioAssay (EPA / NIEHS)", "key": {"[1]": {"tested_on": "rat Monoamine Oxidase, MAO-A, Central (MAOAC), gene 29253", "assay": "NVS_ENZ_rMAOAC: NovaScreen (NVS) Enzymatic Assay for rat Monoamine Oxidase, MAO-A, Central (MAOAC) (AID 2283243);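 note: potency refers to inhibition seen as signal drop below DMSO baseline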", "outline": "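Lysate-based radiometric enzyme assay using rat brain tissue; 1.5 h treatment; 25 uM single-point duplicate screen, concentration-response follow-up; loss of signal versus DMSO.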"}, "[2]": {"target": "rat Monoamine Oxidase, MAO-B, Central (MAOBC), Maob (gene 25750) (UniProt P19643)", "sequence (P19643 whole entry, looked up)": "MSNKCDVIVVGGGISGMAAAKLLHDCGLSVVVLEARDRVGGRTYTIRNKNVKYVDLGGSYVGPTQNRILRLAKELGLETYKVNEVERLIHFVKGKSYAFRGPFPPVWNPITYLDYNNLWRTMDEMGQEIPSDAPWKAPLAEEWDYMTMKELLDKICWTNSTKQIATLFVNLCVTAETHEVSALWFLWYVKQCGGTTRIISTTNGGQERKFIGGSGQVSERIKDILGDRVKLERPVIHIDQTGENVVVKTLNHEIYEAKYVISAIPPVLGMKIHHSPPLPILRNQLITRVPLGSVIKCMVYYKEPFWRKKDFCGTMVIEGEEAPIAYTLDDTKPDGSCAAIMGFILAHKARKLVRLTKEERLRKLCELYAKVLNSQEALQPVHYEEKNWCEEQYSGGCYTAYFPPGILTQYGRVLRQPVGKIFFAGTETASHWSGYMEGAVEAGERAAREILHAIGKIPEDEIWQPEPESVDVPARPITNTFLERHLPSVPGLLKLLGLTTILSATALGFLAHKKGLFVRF", "assay": "NVS_ENZ_rMAOBC: NovaScreen (NVS) Enzymatic Assay for rat Monoamine Oxidase, MAO-B, Central (MAOBC) (AID 2283238)", "outline": "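Actives from a duplicate 25 uM screen went on to singleton concentration-response with a 50 uM maximum. Enzyme source was rat brain tissue MAO-B, assayed cell-free. Radiolabelled product was counted by scintillation 1.17 h post-dose, with signal loss relative to DMSO.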"}, "[3]": {"target": "rat CYP2C13, Cyp2c13 (gene 171521) (UniProt P20814)", "sequence (P20814 whole entry, looked up)": "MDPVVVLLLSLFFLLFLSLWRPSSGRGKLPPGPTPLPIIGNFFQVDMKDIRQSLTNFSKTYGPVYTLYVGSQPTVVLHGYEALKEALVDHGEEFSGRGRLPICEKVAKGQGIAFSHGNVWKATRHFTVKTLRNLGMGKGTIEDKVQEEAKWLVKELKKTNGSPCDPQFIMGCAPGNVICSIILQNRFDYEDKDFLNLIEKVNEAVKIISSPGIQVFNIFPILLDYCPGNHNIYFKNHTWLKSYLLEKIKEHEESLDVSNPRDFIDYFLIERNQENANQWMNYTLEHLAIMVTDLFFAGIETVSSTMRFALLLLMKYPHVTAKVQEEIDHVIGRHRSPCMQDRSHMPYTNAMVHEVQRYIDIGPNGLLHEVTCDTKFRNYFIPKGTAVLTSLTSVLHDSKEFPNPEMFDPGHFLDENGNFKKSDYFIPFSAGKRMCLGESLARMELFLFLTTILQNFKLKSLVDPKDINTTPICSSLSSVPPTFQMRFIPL", "assay": "NVS_ADME_rCYP2C13: NovaScreen (NVS) CYP450-related Enzyme Activity (ADME) Assay for rat CYP2C13 (AID 2283121)", "outline": "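Inhibition is read as decreased fluorescent product formation, referenced to acetonitrile vehicle. Cell-free recombinant rat Cyp2c13 reaction ran 0.75 hour; compounds first at 10 uM in duplicate, then concentration series for actives.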"}, "[4]": {"assay": "NVS_IC_rCaBTZCHL: NovaScreen (NVS) Ion Channel Assay for Calcium Channel, Type L, Benzothiazepine Site (CaBTZCHL) (AID 2283337)", "outline": "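Benzothiazepine-site binding was assessed in a tissue-derived, cell-free rat cortical membrane system. After 1.5 h exposure, radioactivity retained on filters was quantified by scintillation; positive and negative controls accompanied every plate.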"}, "[5]": {"assay": "CCTE_Shafer_MEA_dev_AB: CCTE's Alamar Blue Assay for Cytotoxicity in the Neural Network Formation Assay, Shafer Lab (AID 2284083);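 note: resazurin reduction fluorescence as viability of cultured neurons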", "outline": "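Resazurin fluorescence, relative to DMSO, gauges viability after twelve days of exposure that began at plating of rat cortical neurons (1.5 x 10^5 cells/well, 48-well MEA); treatment renewed with full medium exchange on DIV 5 and 9.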"}, "[6]": {"target": "Serine/threonine-protein phosphatase PP1-alpha catalytic subunit (Homo sapiens) (UniProt P62136)", "sequence (P62136 whole entry, looked up)": "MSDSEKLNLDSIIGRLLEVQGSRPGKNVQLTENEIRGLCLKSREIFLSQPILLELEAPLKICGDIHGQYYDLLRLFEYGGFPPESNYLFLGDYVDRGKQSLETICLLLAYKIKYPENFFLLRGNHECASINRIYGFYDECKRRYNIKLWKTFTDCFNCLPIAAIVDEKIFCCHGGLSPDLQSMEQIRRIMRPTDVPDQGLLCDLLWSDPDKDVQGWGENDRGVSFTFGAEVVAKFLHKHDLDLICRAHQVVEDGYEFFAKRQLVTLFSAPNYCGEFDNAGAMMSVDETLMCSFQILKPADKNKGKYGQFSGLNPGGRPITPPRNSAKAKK", "assay": "NVS_ENZ_hPPP1CA: NovaScreen (NVS) Enzymatic Assay for human Protein Phosphatase 1 Aatalytic subunit Alpha (PPP1CA) (AID 2283200)", "outline": "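Chemicals were first screened in duplicate at 25 uM, and those passing threshold (e.g. 30% inhibition) were run as concentration series to 50 uM. Cell-free recombinant protein, 1.33 h read, fluorescent substrate/product mobility-shift detection, normalised to DMSO.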"}, "[7]": {"target": "human Protein Tyrosine Phosphatase Non-receptor Type 4 (PTPN4), PTPN4 (gene 5775) (UniProt P29074)", "sequence (P29074 whole entry, looked up)": "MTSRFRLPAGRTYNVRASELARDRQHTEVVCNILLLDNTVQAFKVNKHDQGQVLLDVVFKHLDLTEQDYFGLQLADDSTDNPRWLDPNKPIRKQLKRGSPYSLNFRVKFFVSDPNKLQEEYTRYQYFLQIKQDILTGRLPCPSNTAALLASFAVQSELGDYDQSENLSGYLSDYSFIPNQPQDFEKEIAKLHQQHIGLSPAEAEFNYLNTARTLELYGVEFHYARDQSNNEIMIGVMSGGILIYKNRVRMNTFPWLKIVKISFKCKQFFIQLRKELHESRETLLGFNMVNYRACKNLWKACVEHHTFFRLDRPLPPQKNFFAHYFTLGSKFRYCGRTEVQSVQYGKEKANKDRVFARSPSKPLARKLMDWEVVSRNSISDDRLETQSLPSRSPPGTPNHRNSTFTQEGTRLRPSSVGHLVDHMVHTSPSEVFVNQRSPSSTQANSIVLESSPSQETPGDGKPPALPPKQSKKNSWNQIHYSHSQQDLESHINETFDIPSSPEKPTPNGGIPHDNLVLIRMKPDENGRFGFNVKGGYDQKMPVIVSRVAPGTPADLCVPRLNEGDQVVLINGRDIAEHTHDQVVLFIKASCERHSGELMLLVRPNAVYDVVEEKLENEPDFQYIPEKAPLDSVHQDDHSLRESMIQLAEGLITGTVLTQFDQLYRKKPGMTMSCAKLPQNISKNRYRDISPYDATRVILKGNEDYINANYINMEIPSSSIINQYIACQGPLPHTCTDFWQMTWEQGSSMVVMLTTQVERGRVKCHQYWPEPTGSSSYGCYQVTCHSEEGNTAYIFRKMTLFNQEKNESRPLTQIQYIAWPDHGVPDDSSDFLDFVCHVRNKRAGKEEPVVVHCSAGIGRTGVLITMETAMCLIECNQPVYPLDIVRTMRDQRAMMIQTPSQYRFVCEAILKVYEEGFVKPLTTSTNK", "assay": "NVS_ENZ_hPTPN4: NovaScreen (NVS) Enzymatic Assay for human Protein Tyrosine Phosphatase Non-receptor Type 4 (PTPN4) (AID 2283208)", "outline": "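Screened in duplicate at 25 uM, with hits then titrated to a top concentration of 50 uM. Recombinant Sf9-derived PTPN4 turnover was read by fluorescence with electrophoretic separation, 1.33 h after compound addition. DMSO served as baseline.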"}, "[8]": {"assay": "Tanguay_ZF_120hpf_PIG_legacy: (Legacy) Oregon State University Tanguay Lab 120 Hour Post-fertilization zebrafish Assay for Pigmentation Malformation (AID 2283650)", "outline": "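Pigment malformation recorded as a binary call at 120 hpf in zebrafish (Tropical 5D) exposed singly from 6 hpf after pronase dechorionation. Static, sealed, 28C exposure, 0.64% DMSO; mortality excludes scoring; positive-direction fit against DMSO.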"}, "[9]": {"assay": "CCTE_Padilla_ZF_144hpf_TERATOSCORE: (Legacy) CCTE's 144 Hour Post-fertilization zebrafish Assay Teratoscore, Padilla Lab (AID 2283679; active = hit-call score of the fitted dose curve at least 0.9, where 1 is the maximum; inactive = score below 0.9;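 note: zebrafish embryos with chorions exposed by immersion from 6-8 hpf to 5 dpf with daily renewal; higher score means more developmental defects relative to DMSO baseline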)", "outline": "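Larvae scored by eye at 144 hpf for death, hatching and malformations after a day in clean Hanks'. Before that, daily-renewed exposure at 80 uM (0.4% DMSO, 26C) from roughly 6-8 hpf through 5 dpf, 4 embryos per chemical.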"}, "[10]": {"target": "human AMP-activated Protein Kinase, alpha 1 (AMPKa1), PRKAA1 (gene 5562) (UniProt Q13131)", "assay": "NVS_ENZ_hAMPKa1: NovaScreen (NVS) Enzymatic Assay for human AMP-activated Protein Kinase, alpha 1 (AMPKa1) (AID 2283130)", "outline": "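Compounds were screened in duplicate at 25 uM, and those reaching ~30% inhibition were titrated up to 50 uM. The enzyme was recombinant human AMPKα1, and kinase turnover was read by fluorescence/mobility shift 1 h post-dosing as loss of signal versus DMSO.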"}, "[11]": {"target": "human AKT serine/threonine Kinase 1 (AKT1), AKT1 (gene 207) (UniProt P31749)", "sequence (P31749 whole entry, looked up)": "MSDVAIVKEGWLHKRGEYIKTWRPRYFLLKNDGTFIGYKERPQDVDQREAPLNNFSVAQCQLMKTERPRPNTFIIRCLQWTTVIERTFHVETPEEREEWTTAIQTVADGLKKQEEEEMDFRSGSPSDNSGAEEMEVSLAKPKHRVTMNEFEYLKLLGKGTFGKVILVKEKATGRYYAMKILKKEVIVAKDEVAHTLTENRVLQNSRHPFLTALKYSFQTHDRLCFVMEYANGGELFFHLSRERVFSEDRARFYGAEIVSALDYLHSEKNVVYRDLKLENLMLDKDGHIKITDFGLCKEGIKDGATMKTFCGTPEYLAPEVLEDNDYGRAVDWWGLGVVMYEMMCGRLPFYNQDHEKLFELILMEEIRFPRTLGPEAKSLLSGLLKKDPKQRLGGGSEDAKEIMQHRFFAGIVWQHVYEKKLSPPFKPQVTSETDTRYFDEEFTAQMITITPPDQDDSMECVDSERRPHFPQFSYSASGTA", "assay": "NVS_ENZ_hAKT1: NovaScreen (NVS) Enzymatic Assay for human AKT serine/threonine Kinase 1 (AKT1) (AID 2283138)", "outline": "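A biochemical assay with recombinant enzyme and specific substrate, read by fluorescence intensity with mobility-shift separation 1 hour after dosing. Actives from 25 uM duplicate screening were titrated up to 50 uM against DMSO baseline.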"}, "[12]": {"target": "human Casein Kinase 1-delta (CK1D), CSNK1D (gene 1453) (UniProt P48730)", "sequence (P48730 whole entry, looked up)": "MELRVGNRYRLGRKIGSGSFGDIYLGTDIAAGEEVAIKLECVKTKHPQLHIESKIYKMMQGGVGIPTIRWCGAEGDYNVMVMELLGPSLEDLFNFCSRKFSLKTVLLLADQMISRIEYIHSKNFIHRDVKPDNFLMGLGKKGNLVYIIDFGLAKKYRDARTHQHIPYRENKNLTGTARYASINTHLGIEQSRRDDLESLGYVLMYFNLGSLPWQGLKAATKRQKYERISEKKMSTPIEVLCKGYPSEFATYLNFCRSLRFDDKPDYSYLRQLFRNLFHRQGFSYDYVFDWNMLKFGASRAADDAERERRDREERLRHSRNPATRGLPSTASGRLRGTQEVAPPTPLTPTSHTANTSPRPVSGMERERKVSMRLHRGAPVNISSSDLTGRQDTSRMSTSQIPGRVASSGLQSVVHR", "assay": "NVS_ENZ_hCK1D: NovaScreen (NVS) Enzymatic Assay for human Casein Kinase 1-delta (CK1D) (AID 2283148)", "outline": "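Recombinant human CK1-delta, cell-free; fluorescent substrate with electrophoretic mobility-shift separation of product, read 1 h after dosing. Single 25 uM duplicate screen, then concentration-response up to 50 uM; loss of signal vs DMSO.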"}, "[13]": {"target": "human Colony Stimulating Factor 1 Receptor (CSF1R), CSF1R (gene 1436) (UniProt P07333)", "assay": "NVS_ENZ_hCSF1R: NovaScreen (NVS) Enzymatic Assay for human Colony Stimulating Factor 1 Receptor (CSF1R) (AID 2283150)", "outline": "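Compounds screened in duplicate at 25 uM, then concentration-response (top 50 uM) for those passing threshold such as 30% inhibition; recombinant CSF1R activity measured 1 h post-dosing via fluorescent substrate/product mobility-shift separation, loss of signal versus DMSO.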"}, "[14]": {"target": "human FYN Proto-Oncogene, Src family Tyrosine Kinase (Fyn), FYN (gene 2534) (UniProt P06241)", "sequence (P06241 whole entry, looked up)": "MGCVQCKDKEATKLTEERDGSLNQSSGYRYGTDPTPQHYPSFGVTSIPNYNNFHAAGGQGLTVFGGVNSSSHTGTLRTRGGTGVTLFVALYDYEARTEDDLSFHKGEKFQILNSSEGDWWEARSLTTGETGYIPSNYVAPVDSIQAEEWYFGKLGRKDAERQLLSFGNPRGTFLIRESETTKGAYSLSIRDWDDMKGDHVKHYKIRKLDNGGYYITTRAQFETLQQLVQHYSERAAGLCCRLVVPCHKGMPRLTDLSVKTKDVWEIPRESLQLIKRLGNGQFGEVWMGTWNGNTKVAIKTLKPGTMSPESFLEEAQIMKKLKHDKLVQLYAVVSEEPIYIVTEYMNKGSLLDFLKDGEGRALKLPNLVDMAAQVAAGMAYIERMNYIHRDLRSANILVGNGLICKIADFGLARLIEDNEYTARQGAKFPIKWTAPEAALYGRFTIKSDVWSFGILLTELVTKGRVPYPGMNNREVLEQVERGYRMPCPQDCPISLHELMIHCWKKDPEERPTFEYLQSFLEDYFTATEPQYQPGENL", "assay": "NVS_ENZ_hFyn: NovaScreen (NVS) Enzymatic Assay for human FYN Proto-Oncogene, Src family Tyrosine Kinase (Fyn) (AID 2283161)", "outline": "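Cell-free kinase activity read by fluorescence after mobility-shift separation of substrate and product, 1 h post-dose. Initial single concentration 25 uM in duplicate, then concentration-response follow-up; DMSO baseline.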"}, "[15]": {"target": "Tyrosine-protein phosphatase non-receptor type 11 (Homo sapiens) (UniProt Q06124)", "sequence (Q06124 whole entry, looked up)": "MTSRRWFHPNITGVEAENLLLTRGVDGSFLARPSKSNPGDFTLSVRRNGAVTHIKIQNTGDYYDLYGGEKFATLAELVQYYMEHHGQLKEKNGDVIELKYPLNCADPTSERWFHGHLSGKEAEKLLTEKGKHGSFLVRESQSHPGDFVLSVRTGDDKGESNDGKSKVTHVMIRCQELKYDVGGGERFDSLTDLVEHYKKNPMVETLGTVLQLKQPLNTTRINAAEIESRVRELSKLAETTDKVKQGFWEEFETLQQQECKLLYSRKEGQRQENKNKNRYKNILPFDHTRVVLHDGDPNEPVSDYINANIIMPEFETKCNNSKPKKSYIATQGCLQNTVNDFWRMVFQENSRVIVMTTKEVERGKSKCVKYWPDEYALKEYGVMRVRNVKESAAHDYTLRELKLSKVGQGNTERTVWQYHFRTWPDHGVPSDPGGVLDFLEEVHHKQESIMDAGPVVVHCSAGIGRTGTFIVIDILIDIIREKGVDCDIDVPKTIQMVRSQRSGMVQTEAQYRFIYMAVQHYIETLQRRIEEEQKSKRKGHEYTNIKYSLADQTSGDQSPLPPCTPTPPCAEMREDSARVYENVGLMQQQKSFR", "assay": "NVS_ENZ_hPTPN11: NovaScreen (NVS) Enzymatic Assay for human Protein Tyrosine Phosphatase Non-receptor Type 11 (PTPN11) (AID 2283202)", "outline": "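Compounds first tested in duplicate at 25 uM; those reaching ~30% inhibition rerun in singleton concentration-response, top 50 uM. Phosphatase activity measured after 0.5 h by fluorescence with mobility-shift separation, relative to DMSO.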"}, "[16]": {"target": "Tyrosine-protein phosphatase non-receptor type 13 (Homo sapiens) (UniProt Q12923)", "assay": "NVS_ENZ_hPTPN13: NovaScreen (NVS) Enzymatic Assay for human Protein Tyrosine Phosphatase Non-receptor Type 13 (PTPN13) (AID 2283205)", "outline": "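Screened first at a single 25 uM in duplicate; compounds passing the threshold (e.g. 30% inhibition) were rerun in concentration series, top 50 uM. Recombinant enzyme, fluorescent substrate, mobility-shift separation, 0.5 h read. Data fitted as inhibition relative to DMSO.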"}, "[17]": {"target": "human Protein Tyrosine Phosphatase Non-receptor Type 2 (PTPN2), PTPN2 (gene 5771) (UniProt P17706)", "assay": "NVS_ENZ_hPTPN2: NovaScreen (NVS) Enzymatic Assay for human Protein Tyrosine Phosphatase Non-receptor Type 2 (PTPN2) (AID 2283207)", "outline": "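Activity measured as fluorescence after mobility-shift separation of substrate and product, 1 h after compound. Duplicate single-point 25 uM primary testing, concentration series for actives; inhibition scored as signal loss relative to DMSO baseline.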"}, "[18]": {"target": "human Vascular Endothelial Growth Factor Receptor 2 (VEGFR2), KDR (gene 3791) (UniProt P35968)", "assay": "NVS_ENZ_hVEGFR2: NovaScreen (NVS) Enzymatic Assay for human Vascular Endothelial Growth Factor Receptor 2 (VEGFR2) (AID 2283230)", "outline": "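Cell-free recombinant VEGFR2 kinase, fluorescent substrate with electrophoretic mobility-shift separation; read 1 h after dosing. Screened at 25 uM in duplicate, hits to concentration-response up to 50 uM; loss-of-signal versus DMSO.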"}, "[19]": {"target": "rat Constitutive Nitric Oxide Synthase (CNOS), Nos1 (gene 24598) (UniProt P29476)", "assay": "NVS_ENZ_rCNOS: NovaScreen (NVS) Enzymatic Assay for rat Constitutive Nitric Oxide Synthase (CNOS) (AID 2283236)", "outline": "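Single 25 uM duplicate screen, then concentration series to 50 uM for chemicals meeting threshold. Rat brain membrane-derived CNOS activity detected radiometrically by filtration and scintillation counting, 1 h after compound addition; DMSO as baseline.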"}, "[20]": {"target": "human CYP2C9, CYP2C9 (gene 1559) (UniProt P11712)", "sequence (P11712 whole entry, looked up)": "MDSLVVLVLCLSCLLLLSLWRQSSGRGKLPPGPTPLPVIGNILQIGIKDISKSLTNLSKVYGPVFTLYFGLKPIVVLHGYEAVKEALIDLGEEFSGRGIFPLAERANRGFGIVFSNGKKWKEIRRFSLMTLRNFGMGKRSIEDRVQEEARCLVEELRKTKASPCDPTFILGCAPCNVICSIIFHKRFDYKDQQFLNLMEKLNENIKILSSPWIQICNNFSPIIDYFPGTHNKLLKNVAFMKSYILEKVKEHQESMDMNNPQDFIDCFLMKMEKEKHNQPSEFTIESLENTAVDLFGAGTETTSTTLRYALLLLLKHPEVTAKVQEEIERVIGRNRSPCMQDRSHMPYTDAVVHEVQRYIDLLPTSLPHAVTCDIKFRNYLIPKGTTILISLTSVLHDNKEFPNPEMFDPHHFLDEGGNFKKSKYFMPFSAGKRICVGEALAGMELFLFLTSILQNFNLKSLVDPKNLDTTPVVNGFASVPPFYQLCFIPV", "assay": "NVS_ADME_hCYP2C9: NovaScreen (NVS) CYP450-related Enzyme Activity (ADME) Assay for human CYP2C9 (AID 2283108)", "outline": "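Fluorescence readout of CYP2C9 activity (SF9-expressed human enzyme) at 0.75 h. The primary screen used 10 uM in duplicate, with concentration-response follow-up for actives; acetonitrile was the negative control.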"}}, "note": "Inconclusive results are not listed. Calls of active or inactive are those of the source. Rule for the calls, unless noted: active = hit-call score of the fitted dose curve at least 0.9, where 1 is the maximum; inconclusive = response in the unintended direction; inactive = score below 0.9."}
{"smiles": "Nc1ccc(-c2ccc(N)c(N)c2)cc1N", "values": [{"measurement": "AC50", "setting": "[1]", "result": "14.1 µM (active)"}]}
{"smiles": "CC(Cc1ccc(C(C)(C)C)cc1)CN1C[C@@H](C)O[C@@H](C)C1", "note": "(stereo not given in full)", "values": [{"measurement": "AC50", "setting": "[2]", "result": "14.1 µM (active)"}]}
{"smiles": "O=CNC(N1CCN(C(NC=O)C(Cl)(Cl)Cl)CC1)C(Cl)(Cl)Cl", "note": "(stereo not given)", "values": [{"measurement": "outcome", "setting": "[3]", "result": "inactive"}]}
{"smiles": "O=C(O)CCCc1ccc(N(CCCl)CCCl)cc1", "values": [{"measurement": "outcome", "setting": "[4]", "result": "inactive"}]}
{"smiles": "CC1CCCC1.[C-]#[O+].[C-]#[O+].[C-]#[O+].[Mn]", "values": [{"measurement": "outcome", "setting": "[5]", "result": "inactive"}]}
{"smiles": "O=C(CCl)c1ccccc1", "values": [{"measurement": "outcome", "setting": "[6]", "result": "inactive"}, {"measurement": "outcome", "setting": "[7]", "result": "inactive"}, {"measurement": "outcome", "setting": "[8]", "result": "inactive"}, {"measurement": "AC50", "setting": "[9]", "result": "4.85 µM (active)"}]}
{"smiles": "O=[N+]([O-])c1ccc(Cl)cc1", "values": [{"measurement": "outcome", "setting": "[10]", "result": "inactive"}, {"measurement": "outcome", "setting": "[11]", "result": "inactive"}, {"measurement": "outcome", "setting": "[12]", "result": "inactive"}, {"measurement": "outcome", "setting": "[13]", "result": "inactive"}, {"measurement": "outcome", "setting": "[14]", "result": "inactive"}, {"measurement": "outcome", "setting": "[15]", "result": "inactive"}, {"measurement": "outcome", "setting": "[16]", "result": "inactive"}, {"measurement": "outcome", "setting": "[17]", "result": "inactive"}, {"measurement": "outcome", "setting": "[18]", "result": "inactive"}, {"measurement": "outcome", "setting": "[19]", "result": "inactive"}]}
{"smiles": "CC(C)(c1cc(Cl)c(O)c(Cl)c1)c1cc(Cl)c(O)c(Cl)c1", "values": [{"measurement": "AC50", "setting": "[20]", "result": "2.29 µM (active)"}]}
